The text below walks through data of PubChem BioAssay.

Activity calls are given as the source filed them.

In assay [1] the test system is PRMT1 (protein arginine N-methyltransferase 1). Nature of the assay: small molecules binding arginine methyltransferase PRMT1 – biochemical, small-molecule microarray, 635 nm fluorescence, primary screen (AID 1088).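 Further: binding of Prmt1 protein to compounds spotted on small-molecule microarray slides.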 The conditions noted are these: higher = more signal.
The nature of assay [2]: growth effects on S. cerevisiae YJM789 – YJM789 clinical isolate, OD600, 24 h, basal, primary screen (AID 1089).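 Further: growth of clinical yeast isolate S. cerevisiae YJM 789 seeded 1000 cells per well; test concentration not given here.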 The following applies: higher = more signal, called active from +8 up or from −8 down.
A short description of assay [3]: S. pombe growth modifiers, basal conditions – strain 972, OD600, 24 h, no modulator, primary screen (AID 1090).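 Further: basal condition with compound alone and no growth modifier present; test concentration not given here.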 The following applies: S. pombe 972 growth, higher = more signal, called active from +8 up or from −8 down.
Assay [4] in a line: budding yeast growth modifiers under rapamycin – strain BY4716, OD600, 96 h, primary screen (AID 1091). Further: test concentration not given here. The following applies: S. cerevisiae BY4716 + rapamycin, higher = more signal, called active from +8 up or from −8 down.
The target of assay [5] is Torsin-1A-interacting protein 2 (Homo sapiens) (UniProt Q8NFQ8). Nature of the assay: small molecules binding lysate-expressed LULL1 – cell lysate, human LULL1 lysate, 635/667 nm fluorescence, primary screen (AID 1092).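 Further: probe is lysate of COS7 cells overexpressing human LULL1; score merges per-feature 667 nm fluorescence with signal-to-noise.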 The following applies: small-molecule microarray, hLULL1 lysate binding, 635 nm fluorescence; higher = more signal.
Torsin-1A-interacting protein 2 (Homo sapiens), sequence (Q8NFQ8 whole entry, looked up): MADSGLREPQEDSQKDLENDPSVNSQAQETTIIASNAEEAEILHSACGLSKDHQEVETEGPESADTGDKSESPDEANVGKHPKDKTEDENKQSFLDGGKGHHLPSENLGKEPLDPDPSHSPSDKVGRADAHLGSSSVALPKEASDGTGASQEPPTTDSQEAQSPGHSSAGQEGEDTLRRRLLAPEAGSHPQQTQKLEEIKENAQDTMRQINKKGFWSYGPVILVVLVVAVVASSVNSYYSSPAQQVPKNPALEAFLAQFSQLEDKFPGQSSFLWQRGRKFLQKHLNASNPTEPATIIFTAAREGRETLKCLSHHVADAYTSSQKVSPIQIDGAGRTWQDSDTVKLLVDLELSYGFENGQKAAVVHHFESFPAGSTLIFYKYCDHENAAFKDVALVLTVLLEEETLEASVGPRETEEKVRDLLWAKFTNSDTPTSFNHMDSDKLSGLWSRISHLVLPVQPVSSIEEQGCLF
Assay [6] can be described thus: optical density change of DRC41 E. coli – strain DRC41, OD650, 24 h, E. coli filamentation project, primary screen (AID 1093).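 Further: MC1000 strain lacking acrAB efflux and sulA so SOS filamentation is blocked; test concentration not given here.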 The following applies: E. coli DRC41 growth, higher = more signal, called active from +8 up or from −8 down.
The nature of assay [7]: probe aLefty2 binding to arrayed compounds – biochemical, biotinylated probe, 635/667 nm fluorescence, primary screen (AID 1094).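 Further: score merges spot fluorescence near 667 nm with spot signal-to-noise ratio.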 The conditions noted are these: small-molecule microarray, higher = more signal.
Assay [8] concerns Noggin (protein binding on small-molecule microarray). Nature of the assay: small molecules binding Noggin protein – biochemical, 635/667 nm fluorescence, primary screen (AID 1095).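 Further: score merges 667 nm feature fluorescence with signal to noise over triplicate slides.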 The following applies: 635 nm fluorescence, higher = more signal.
Assay [9] has as its target Neurogenic locus notch homolog protein 3 (Homo sapiens) (UniProt Q9UM47). Nature of the assay: small molecules binding NOTCH3 protein – biochemical, 635/667 nm fluorescence, primary screen (AID 1096). The following applies: small-molecule microarray, 635 nm fluorescence, higher = more signal.
Assay [10] is described as follows: probe aEGFR binding to arrayed compounds – biochemical, biotinylated probe, 635/667 nm fluorescence, primary screen (AID 1097).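 Further: probe is a biotinylated anti-EGFR antibody binding compounds printed on slides; score combines fluorescence near 667 nm and signal to noise of each spot.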 The conditions noted are these: small-molecule microarray, higher = more signal.

Neurogenic locus notch homolog protein 3 (Homo sapiens), sequence (Q9UM47 whole entry, looked up): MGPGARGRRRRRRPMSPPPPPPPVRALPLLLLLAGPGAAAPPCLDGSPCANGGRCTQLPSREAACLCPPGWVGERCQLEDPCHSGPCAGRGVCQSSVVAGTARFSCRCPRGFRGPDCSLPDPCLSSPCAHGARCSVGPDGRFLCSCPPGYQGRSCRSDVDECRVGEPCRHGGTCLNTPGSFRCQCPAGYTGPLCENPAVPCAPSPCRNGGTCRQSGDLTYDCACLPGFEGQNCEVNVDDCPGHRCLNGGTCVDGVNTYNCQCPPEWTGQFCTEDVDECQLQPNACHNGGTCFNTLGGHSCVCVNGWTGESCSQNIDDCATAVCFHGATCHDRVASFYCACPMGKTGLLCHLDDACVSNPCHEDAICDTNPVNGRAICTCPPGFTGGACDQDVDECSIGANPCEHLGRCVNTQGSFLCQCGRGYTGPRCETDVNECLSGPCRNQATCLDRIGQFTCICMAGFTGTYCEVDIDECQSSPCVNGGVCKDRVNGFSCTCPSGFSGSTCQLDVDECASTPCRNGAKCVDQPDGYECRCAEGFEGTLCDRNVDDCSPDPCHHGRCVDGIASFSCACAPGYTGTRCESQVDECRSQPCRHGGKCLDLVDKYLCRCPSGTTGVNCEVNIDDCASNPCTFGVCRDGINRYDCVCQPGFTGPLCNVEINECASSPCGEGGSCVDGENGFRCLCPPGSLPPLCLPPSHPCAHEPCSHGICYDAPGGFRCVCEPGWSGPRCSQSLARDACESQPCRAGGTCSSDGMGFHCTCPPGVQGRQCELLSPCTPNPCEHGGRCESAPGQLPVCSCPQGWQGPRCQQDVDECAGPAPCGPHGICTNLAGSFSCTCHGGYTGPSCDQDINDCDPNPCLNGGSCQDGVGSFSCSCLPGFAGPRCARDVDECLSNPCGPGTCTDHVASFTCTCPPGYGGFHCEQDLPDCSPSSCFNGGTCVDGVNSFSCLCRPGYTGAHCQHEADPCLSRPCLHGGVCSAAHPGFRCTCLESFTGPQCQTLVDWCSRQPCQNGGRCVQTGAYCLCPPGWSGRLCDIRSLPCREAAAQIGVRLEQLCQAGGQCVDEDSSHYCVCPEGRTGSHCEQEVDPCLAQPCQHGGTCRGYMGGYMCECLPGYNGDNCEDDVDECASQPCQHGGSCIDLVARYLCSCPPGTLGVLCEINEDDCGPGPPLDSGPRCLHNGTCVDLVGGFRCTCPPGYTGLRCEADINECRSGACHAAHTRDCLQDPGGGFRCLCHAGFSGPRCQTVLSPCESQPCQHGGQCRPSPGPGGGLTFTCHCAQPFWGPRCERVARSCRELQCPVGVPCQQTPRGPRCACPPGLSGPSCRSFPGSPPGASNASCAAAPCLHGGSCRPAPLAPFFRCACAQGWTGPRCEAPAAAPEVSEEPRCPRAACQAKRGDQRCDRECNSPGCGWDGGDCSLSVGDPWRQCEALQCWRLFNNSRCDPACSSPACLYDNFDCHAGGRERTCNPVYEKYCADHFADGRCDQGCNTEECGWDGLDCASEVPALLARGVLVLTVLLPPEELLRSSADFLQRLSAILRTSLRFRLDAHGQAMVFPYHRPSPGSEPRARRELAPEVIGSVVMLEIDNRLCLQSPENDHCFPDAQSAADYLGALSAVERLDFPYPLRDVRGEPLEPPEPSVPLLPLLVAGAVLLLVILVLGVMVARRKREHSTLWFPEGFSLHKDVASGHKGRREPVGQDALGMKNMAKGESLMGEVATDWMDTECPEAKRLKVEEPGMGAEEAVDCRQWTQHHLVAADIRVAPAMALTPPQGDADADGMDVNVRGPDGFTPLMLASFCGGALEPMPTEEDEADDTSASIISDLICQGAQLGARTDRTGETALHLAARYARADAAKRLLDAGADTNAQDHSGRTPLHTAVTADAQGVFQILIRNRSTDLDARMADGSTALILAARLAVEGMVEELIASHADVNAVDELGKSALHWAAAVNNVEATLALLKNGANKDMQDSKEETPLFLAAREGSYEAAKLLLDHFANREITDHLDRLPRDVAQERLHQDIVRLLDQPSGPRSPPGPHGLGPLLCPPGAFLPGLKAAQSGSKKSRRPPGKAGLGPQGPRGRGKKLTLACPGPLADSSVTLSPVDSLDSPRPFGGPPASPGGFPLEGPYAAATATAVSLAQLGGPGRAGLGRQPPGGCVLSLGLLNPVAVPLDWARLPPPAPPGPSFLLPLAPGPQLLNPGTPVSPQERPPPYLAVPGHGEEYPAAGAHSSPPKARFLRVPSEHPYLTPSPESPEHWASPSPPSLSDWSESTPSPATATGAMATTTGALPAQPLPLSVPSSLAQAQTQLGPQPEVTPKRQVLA

On to `C[C@@]1([C@@H](NC(=O)c2cccs2)c2ccc(-c3ccccc3)cc2)C[C@H]1C1CCCCC1`, for which the composite z-score in assay [1] was -1.61; in [5], 2.95; in [7], -0.288; in assay [8] it was -0.786; in assay [9], -1.31; in [10], -0.239. In addition, the z-score is 1.53 (inactive) in assay [2], -0.584 (inactive) in assay [3], -0.578 (inactive) in [4] and -0.474 (inactive) in assay [6].

Turning to `COC(=O)C(CC#Cc1ccc2c(c1)[C@]1(C(=O)N2)[C@H](C(=O)N2CCc3cc(OC)c(OC)cc3C2)[C@H]2C(=O)O[C@H](c3ccccc3)[C@H](c3ccccc3)N2[C@@H]1c1ccc(O)cc1)C(=O)OC`, the composite z-score came to 1.48 in assay [1]; 2.83 in [5]; 0.157 in assay [7]; 1.88 in assay [8]; 1.09 in assay [9]; 0.404 in assay [10]. For the same compound, the z-score in [2] was 2.78 (inactive); in [3], 0.355 (inactive); in assay [4], 2.62 (inactive); in assay [6], 2.04 (inactive).

In the case of `Cc1ccc(S[C@]2(C(=O)NCC(C)C)CC(=O)N(C3CCCCC3)[C@@H]2c2ccc(CO)cc2I)cc1`, the composite z-score is 1.56 in [1]; 2.59 in [5]; 0.11 in assay [7]; 0.165 in assay [8]; 1 in [9]; -0.276 in [10]. In addition, the z-score in [2] is -0.525 (inactive); in [3], 0.293 (inactive); in [4] it was -0.0866 (inactive); in assay [6] it was 0.12 (inactive).

Turning to `CN(C)CCCN1C(=O)[C@@]2(Cc3ccccc31)c1ccccc1C(=O)N(Cc1ccccc1)[C@H]2c1ccc(CO)cc1`, the composite z-score in assay [1] is 1.12; in assay [5], -0.42; in assay [7], -0.171; in [8], 0.542; in [9], 0.204; in [10] it was -0.184. Besides, the z-score in assay [2] is -0.0782 (inactive); in [3], -1.35 (inactive); in [4] it was -1.85 (inactive); in assay [6] it was -1.42 (inactive).

On to `COC(=O)[C@]1(Cc2ccccc2N=[N+]=[N-])N=C(c2ccc(OCCCO)cc2)O[C@@H]1c1ccccc1`, for which the composite z-score in assay [1] is 0.867; in [5] it was 2.21; in assay [7], 0.23; in assay [8], -0.4; in [9], -0.361; in assay [10], -0.136. The z-score was 0.537 (inactive) in [2], -1.28 (inactive) in assay [3], 21.8 (active) in [4] and 1.06 (inactive) in [6].

With `CN1C(=O)C2C=CC(C(O)C3CCCCC3)N(N(c3ccccc3)c3ccccc3)C2C1=O` (stereo not given), the composite z-score is 0.102 in assay [1]; 2.5 in assay [5]; 0.368 in assay [7]; -0.539 in assay [8]; -0.396 in assay [9]; 0.114 in [10]. Moreover, the z-score was 0.345 (inactive) in [2], 1.25 (inactive) in assay [3], 0.4 (inactive) in assay [4] and -0.989 (inactive) in assay [6].

For `CC1C=C(CCCO)C=C(C(=O)OCCS(C)(=O)=O)C(C(=O)OCCS(C)(=O)=O)=CN1Cc1cccc(OC(F)(F)F)c1` (stereo not given), the composite z-score in assay [1] was 0.482; in assay [5], 3.11; in assay [7], 0.0057; in assay [8] it was 0.0266; in assay [9], 0.379; in assay [10], -0.0418. Also, the z-score in assay [2] was -1.27 (inactive); in assay [3], -2.49 (inactive); in assay [4] it was -0.0014 (inactive); in assay [6] it was -0.436 (inactive).

Regarding `COc1cccc(C)c1NC(=O)O[C@H]1[C@H](OC(=O)Nc2ccccc2)[C@H](OC(=O)Nc2ccccc2)[C@@H](OC)O[C@@H]1CO`, the composite z-score was 1.55 in assay [1]; 3.35 in [5]; 0.0682 in assay [7]; 0.203 in assay [8]; 0.93 in assay [9]; -0.125 in assay [10]. The z-score in assay [2] is 0.547 (inactive); in assay [3], 1.03 (inactive); in [4] it was 3.23 (inactive); in assay [6] it was -0.721 (inactive).

For `O=C(C=C(CC(O)c1cccc(Cl)c1)OCCF)OCCF` (stereo not given), the composite z-score in assay [1] was -1.87; in assay [5], 0.0714; in [7] it was -0.166; in assay [8] it was -1.22; in assay [9], -1.11; in assay [10] it was -0.128. Further, the z-score in [2] was -2.44 (inactive); in [3] it was 0.291 (inactive); in assay [4], -0.582 (inactive); in assay [6], -0.106 (inactive).

With `COc1ccc(C(=O)Nc2ccc(CN3C(=O)[C@]4(O[C@H](CCn5cc([C@H](O)c6ccccc6)nn5)[C@@H]([Si](C)(C)c5ccc(OC)cc5)[C@@H]4C)c4ccccc43)cc2)cc1`, the composite z-score in [1] is 0.466; in assay [5], 0.658; in assay [7], 0.101; in assay [8], 0.341; in assay [9] it was -0.047; in assay [10] it was -0.169. For the same compound, the z-score was -0.0933 (inactive) in assay [2], -0.262 (inactive) in [3], 1.61 (inactive) in assay [4] and -0.615 (inactive) in [6].

With `NC(=O)NCC#Cc1ccc2c(c1)[C@]1(C(=O)N2)[C@H](c2ccc(O)cc2)N2[C@H](c3ccccc3)[C@H](c3ccccc3)OC(=O)[C@H]2[C@@H]1C(N)=O`, the composite z-score was 0.64 in assay [1]; 1.46 in assay [5]; -0.072 in assay [7]; -0.238 in assay [8]; -1.19 in assay [9]; -0.187 in assay [10]. Also, the z-score was 0.321 (inactive) in assay [2], 0.736 (inactive) in assay [3], 0.183 (inactive) in [4] and 0.248 (inactive) in [6].

For `CCCCC(O)C1C=CC2C(=O)N(Cc3ccccc3)C(=O)C2N1n1cnnc1` (stereo not given), the composite z-score in assay [1] was 0.623; in assay [5], 2.57; in [7], -0.103; in assay [8] it was 0.159; in assay [9] it was 0.62; in [10], 0.035. The z-score in assay [2] was -0.28 (inactive); in [3] it was 0.653 (inactive); in assay [4], -0.335 (inactive); in assay [6], -0.981 (inactive).

On to `COC(=O)c1ccc(OC)c(/C=C\CC(CCc2ccccc2)OC(C)=O)c1` (stereo not given), for which the composite z-score in [1] is -0.0961; in assay [5] it was 0.324; in [7], -0.154; in assay [8], -0.358; in assay [9], -0.255; in assay [10] it was -0.0899. Further, the z-score was -0.714 (inactive) in assay [2], -0.645 (inactive) in [3], -0.21 (inactive) in assay [4] and -0.031 (inactive) in assay [6].
